# Unmarked numbers belong to inactive results. Where a call stands in place of a potency, no number is given. The source made the active and inactive calls. The call rests on the fitted dose curve; in most records, active means well fitted cell-killing curve with a large enough effect in the repeat runs; inconclusive means weak or mixed curves, or effect the other way; inactive means flat fitted curve, though single readings scatter.
# Experiment: qHTS assay to identify small molecule HDAC inhibitors - cell viability counter screen (AID 1259365); further: nearly all actives have a fitted effect of over 50% in size
# Settings: HCT-116 viability, CellTiter-Glo ATP luminescence, 2 h; series mostly up to 92.4 µM
# Description: U.S. Tox21 Program National Center for Advancing Translational Sciences [NCATS] NIH Chemical Genomics Center [NCGC] U.S. Environmental Protection Agency [EPA] National Institutes of Environmental Health Sciences [NIEHS] National Toxicology Program [NTP] U.S. Food and Drug Administration [FDA] Tox21 Assay Overview: Histone deacetylases (HDACs) are a group of epigenetic enzymes that regulate gene expression by histone deacetylation. HDACs are capable of introducing epigenetic modifications and such aberrations contribute to the onset and progression of several human diseases, thus making HDACs a popular therapeutic target. For identifying endogenous class I/II HDAC inhibitors a homogenous, luminogenic HDAC I/II cell based assay was used to measure the relative activity of class I and II HDACs from cells. Wild type HCT-116 cells were used to screen Tox21 compound libraries for identifying class I/II HDAC inhibitors.
# Tox21 Assay Protocol Summary: HCT-116 cells were dispensed at 1,500 per well in 5uL of culture medium into white solid bottom 1536-well plates (Greiner Bio-One, Monroe, NC) using a Multidrop Combi (Thermo Scientific, Waltham, MA) dispenser. The assay plates were incubated at 37 C and 5% CO2 for an overnight, and then 23nL of compounds dissolved in DMSO and positive control were transferred using a Pintool station (Wako, San Diego, CA). The assay plates were incubated at 37C and 5% CO2 for 2hr. After compound treatment, 4uL of CellTiter-Glo reagent (Promega Corporation, Madison, WI) was added to each well of the assay plates using Flying Reagent Dispenser (FRD, Aurora Discovery, San Diego, CA) and incubated the assay plates at room temperature for 30min. The luminescence signal was quantified using a ViewLux plate reader (Perkin Elmer, Shelton, CT).
# Potency means the concentration at half of the fitted maximal effect.
Structure (SMILES),Potency,"activity change, negative = cytotoxicity"
C=C(C)C(=O)[O][Sn]([CH2]CCC)([CH2]CCC)[CH2]CCC,12.2 µM (active),–
Oc1cc(Cl)c(Cl)c(Cl)c1Cl,inactive,–
CC(=O)C(Cl)C(=O)N(C)C (stereo not given),inactive,–
CC(C)N(C(=O)SC/C(Cl)=C/Cl)C(C)C,inactive,–
N#CC(C#N)=NNc1cccc(Cl)c1,inactive,–
Nc1cc(Cl)ccc1Cl,inactive,–
O=Cc1ccccc1,inactive,–
Brc1cccc(-c2ccccc2)c1,inactive,–
COCCC#N,inactive,–
O=[N+]([O-])c1cc(C(F)(F)F)c(Cl)c([N+](=O)[O-])c1Nc1ncc(C(F)(F)F)cc1Cl,54.5 µM (active),–
COC(=O)N(OC)c1ccccc1COc1ccn(-c2ccc(Cl)cc2)n1,inactive,–
[Cl][Hg][c]1ccccc1,13.7 µM (active),–
S=C=Nc1ccccc1,inactive,–
CC1CCCC1,inactive,–
O.O.O.O.O.O.O=S(=O)([O-])[O-].[Ni+2],inactive,–
O=C(N[C@@H]1N=C(c2ccccc2F)c2cccc3c2N(CC3)C1=O)c1cc2ccccc2[nH]1,inactive,–
CO/N=C(/C1=NOCCO1)c1ccccc1Oc1ncnc(Oc2ccccc2Cl)c1F,inactive,–
COc1ccc(Cc2nccc3cc(OC)c(OC)cc23)cc1OC,inactive,–
N#Cc1ccc(N(CC(N)=O)CC(F)(F)F)cc1C(F)(F)F,inactive,–
C=CC(=O)[O][Sn]([CH2]CCC)([CH2]CCC)[CH2]CCC,19.3 µM (active),–

Structure (SMILES),Potency,"activity change, negative = cytotoxicity"
Oc1ccc2[nH]cc(CCCCN3CC=C(c4ccccc4)CC3)c2c1,inactive,–
CCCCCON=O,inactive,–
CCn1cc[n+](C)c1 (tested in a mixture with another compound),inactive,–
CC(C)C(Br)C(=O)NC(N)=O (stereo not given),inactive,–
ClCBr,inactive,–
CN(C)C(=S)SSC(=S)N(C)C,inactive,–
CCCCCCCCCCCCCCn1cc[n+](C)c1,inactive,–
CC(=O)[O-].CC(=O)[O-].CC(=O)[O-].[Sb+3],–,-3.57% [at 3.27 µM]
O=S1(=O)OCC2C(CO1)C1(Cl)C(Cl)=C(Cl)C2(Cl)C1(Cl)Cl (stereo not given),inactive,–
CCN(CC)CCN1C(=O)CN=C(c2ccccc2F)c2cc(Cl)ccc21,inactive,–
[O]=[Cr](=[O])([OH])[O][Cr](=[O])(=[O])[OH],inactive,–
Cc1nn(-c2cc(NS(C)(=O)=O)c(Cl)cc2Cl)c(=O)n1C(F)F,inactive,–
[F][Sn]([c]1ccccc1)([c]1ccccc1)[c]1ccccc1,inactive,–
CCCCN(CCCC)C(=S)[S-].CCCCN(CCCC)C(=S)[S-].[Ni+2],inactive,–
Cc1c([N+](=O)[O-])cc2c(c1[N+](=O)[O-])C(C)(C)CC2(C)C,inactive,–
CO/N=C(\C(=O)OC)c1ccccc1CO/N=C(\C)c1cccc(C(F)(F)F)c1,inactive,–
CC(Cc1ccc(OCC(=O)O)cc1)NCC(O)c1csc(C(F)(F)F)n1 (stereo not given),inactive,–
NC1CCC(CC2CCC(N)CC2)CC1 (stereo not given),inactive,–
C[C@]12CC[C@H]3[C@@H](CCC4=CC(=O)CC[C@@H]43)[C@@H]1CC[C@@H]2OC(=O)CCc1ccco1,inactive,–
CCCCCCCc1ccc(O)cc1,inactive,–
